Hits are enriched below; roughly 1.2% of the tested compounds scored in any of these assays.
AF4-AF9 inh: MLL-AF4/AF9 protein interaction inhibition. AlphaScreen, biotin-AF4 peptide binding to FLAG-AF9. inhibition, % at 10 µM. P42568. 350,000 tested, 0.47% active;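 active means every replicate reaching a set inhibition limit, whatever the replicate mean, cut at about 25% in these data; inconclusive means mean inhibition reaches that limit but some replicates miss it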
RAD52 anneal inh: blocks human RAD52 DNA annealing. 360,000 tested, 0.46% active. inhibition, % at 18.7 µM. recombinant RAD52 DNA annealing, FRET fluorescence;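 active means every replicate showing at least 50% inhibition; inconclusive means mean inhibition at least 50% but not in every replicate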
RAD54 branch: blocks human RAD54 Holliday junction branch migration. Q92698. inhibition, % at 10.4 µM. FAM/BHQ fluorescence. 360,000 tested, 0.14% active;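 active means mean normalized replicate activity at least 40 and at least half of replicates scoring 40 or more; inconclusive means only one of the two criteria met; inactive means mean below 40 and under half of replicates reaching 40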;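 further: inhibitors cause a drop in the FAM fluorescence signal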
Target sequence (Q92698 whole entry, looked up): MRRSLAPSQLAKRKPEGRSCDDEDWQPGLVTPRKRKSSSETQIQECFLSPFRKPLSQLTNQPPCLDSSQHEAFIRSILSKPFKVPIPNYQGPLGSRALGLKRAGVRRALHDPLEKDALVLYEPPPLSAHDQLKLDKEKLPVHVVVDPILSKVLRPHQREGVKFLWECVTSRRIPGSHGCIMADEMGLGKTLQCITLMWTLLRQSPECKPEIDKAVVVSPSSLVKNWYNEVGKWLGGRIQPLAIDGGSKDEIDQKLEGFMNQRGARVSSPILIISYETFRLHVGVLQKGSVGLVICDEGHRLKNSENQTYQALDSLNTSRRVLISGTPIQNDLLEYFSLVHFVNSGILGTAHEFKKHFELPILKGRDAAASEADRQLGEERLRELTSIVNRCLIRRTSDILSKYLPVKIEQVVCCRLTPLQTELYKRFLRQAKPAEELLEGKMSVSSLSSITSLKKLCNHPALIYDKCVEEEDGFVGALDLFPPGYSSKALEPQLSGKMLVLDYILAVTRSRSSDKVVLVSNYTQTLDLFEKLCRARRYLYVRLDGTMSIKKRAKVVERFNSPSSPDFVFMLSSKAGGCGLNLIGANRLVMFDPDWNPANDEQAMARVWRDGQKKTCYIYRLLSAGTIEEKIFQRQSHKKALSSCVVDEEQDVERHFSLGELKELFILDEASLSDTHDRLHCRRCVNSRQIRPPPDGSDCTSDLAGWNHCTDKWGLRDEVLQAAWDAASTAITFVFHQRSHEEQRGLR
CASP6 VEID inh: caspase-6 (human) enzyme inhibition; P55212; purified caspase-6, Z-VEID-R110 cleavage fluorescence; inhibition, % at 12.5 µM; 350,000 tested, 0.53% active;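 active means mean inhibition across replicates at least about 35%, with every replicate also reaching that limit, limit read from the data; inconclusive means only one of the two criteria met; inactive means neither criterion met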
Glyco luc inh: N-linked glycosylation inhibition. 360,000 tested, 0.23% active. D54 ERlucT glycosylation luciferase reporter, 24 h; percent of 100 nM tunicamycin response. AID 588692. reporter increase, % at 12.5 µM;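 active means mean luciferase reporter signal, scaled so untreated is 0 and the glycosylation-blocking control 100, at or above a set limit in every replicate; inconclusive means mean reaches the limit but not every replicate does; inactive means mean below the limit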;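 further: luciferase carries N-glycosylation sites so blocking glycosylation raises the light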
A number is an active result; i = inactive; ? = inconclusive; nt = not tested or not shown.

SMILES	AF4-AF9 inh	RAD52 anneal inh	RAD54 branch	CASP6 VEID inh	Glyco luc inh
COc1ccc2c3c(n(C)c2c1)[C@H](CO)N(CC1CC1)CC31CCN(C(=O)CN(C)C)CC1	i	54.1	nt	i	nt
O=CN/C=C/c1cc(O)ccc1O	i	i	i	70	i
O=C(N1CCCCC1)C1(S(=O)(=O)c2ccccc2)CC=CC1	44	i	i	i	i
CC(C)(C)OC(=O)NCCCC[C@H](NC(=O)[C@H](Cc1c[nH]c2ccccc12)NC(=O)OCc1ccccc1)C(=O)O	i	i	i	39	i
CC=Cc1ccc2n(c1=O)C[C@H]1[C@H](CO)[C@@H](C(=O)NCc3ccc4c(c3)OCO4)[C@@H]2N1C(=O)C1CC1 (mixture of isomers)	i	58	i	i	nt
CCn1cc(/C=C(\NC(=O)c2cc(OC)c(OC)c(OC)c2)C(=O)NCCCN2CCOCC2)c2ccccc21	25	i	nt	i	i
CN1CCN(C(=O)C[C@H]2C[C@H]3c4cc(NC(=O)CC5CC5)ccc4O[C@H]3[C@@H](CO)O2)CC1	i	i	i	i	nt
CCOC(=O)C1CCN(c2nc(C)cc(C)c2C#N)CC1	i	i	nt	nt	i
COc1ccc(NC(=O)Nc2ccc3c(c2)C(=O)N([C@@H](C)CO)C[C@H](C)[C@H](CN(C)S(=O)(=O)c2ccc(C)cc2)OCCCC[C@@H](C)O3)cc1	i	i	i	i	nt
COc1ncnc2c1sc1nc(-c3ccccc3)c3c(c12)CCCC3	nt	nt	nt	nt	i
O=C(Nc1cc(Cl)cc(Cl)c1)N[C@H]1CC[C@@H](CCNS(=O)(=O)c2cccc(F)c2)O[C@@H]1CO	i	i	i	i	nt
Nc1ccc(N=Nc2ccccc2O)c(N)c1	49	i	i	i	i
Cc1ccc(-c2csc(N(CCCN3CCOCC3)C(=O)c3ccco3)n2)cc1	nt	nt	i	nt	i
Cc1cccc(C(=O)Nc2cccc(NC(=O)c3ccccc3)c2)c1	i	i	i	54	i
O=C(Nc1nnc(S(=O)(=O)N2CCOCC2)s1)c1ccccc1	47	i	i	i	i
C[C@H]1CN([C@@H](C)CO)C(=O)c2cc(-c3ccccc3)cnc2O[C@@H]1CN(C)C(=O)NC1CCCC1	i	i	i	i	nt
c1cc(Nc2cccc3nccnc23)c2nccnc2c1	26	i	i	i	i
Cc1noc(C)c1NC(=O)N(C)C[C@@H]1Oc2cc(C#CCC3CCCC3)ccc2S(=O)(=O)N([C@@H](C)CO)C[C@@H]1C	29	i	i	i	nt
Cc1noc(C)c1NC(=O)N(C)C[C@@H]1OCCCC[C@@H](C)Oc2ccc(NC(=O)NC(C)C)cc2C(=O)N([C@H](C)CO)C[C@H]1C	i	i	nt	i	nt
CCOc1ccc(-c2cc(N)n(S(=O)(=O)c3ccc(OC)c(OC)c3)n2)cc1	44.3	i	i	i	i
CCC1=NN(C(=O)c2ccccc2O)C(O)(c2ccccc2)C1 (centres undefined)	i	i	i	72	i
CCN1CCN(Cc2ccc(NC(=O)c3cc(NC(=O)c4ccc5n[nH]nc5c4)cc(OC)c3)cc2C(F)(F)F)CC1	i	i	i	i	i
N=C(N)c1ccc(OCCCCCOc2ccc(C(=N)N)cc2)cc1	i	i	i	i	i
Cn1c(C(=O)NCCCN2CCN(c3ccccc3F)CC2)cc2c(=O)n(C)c3ccccc3c21	i	i	i	i	i
COc1ccc(NC(=O)N(C)C[C@H]2Oc3c(NC(=O)Nc4ccc(F)cc4)cccc3C(=O)N([C@H](C)CO)C[C@@H]2C)cc1	i	i	i	i	nt
Cc1nc2c(=O)[nH]c(=S)[nH]c2[nH]c1=O	i	i	i	93	i
COc1ccc(C(=O)Nc2sc3c(c2C#N)CCN(C(C)=O)C3)cc1	i	i	i	i	i
Cc1ccc(C(=O)c2coc3cc([N+](=O)[O-])c(O)c([N+](=O)[O-])c23)cc1	i	i	nt	48	i
COc1ccc(NC(=O)Nc2ccc3c(c2)C(=O)N([C@H](C)CO)C[C@@H](C)[C@H](CN(C)Cc2ccc4c(c2)OCO4)OCCCC[C@H](C)O3)cc1	?	i	i	i	nt

Assay outcomes (PubChem BioAssay)
